Test results from PubChem BioAssay.
Activity calls are given as the source filed them.

Columns and labels:
[1] = system: PRMT1 (protein arginine N-methyltransferase 1); test: small molecules binding arginine methyltransferase PRMT1 – biochemical, small-molecule microarray, 635 nm fluorescence, primary screen (AID 1088); conditions: higher = more signal;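 note: binding of Prmt1 protein to compounds spotted on small-molecule microarray slides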
[2] = growth effects on S. cerevisiae YJM789 – YJM789 clinical isolate, OD600, 24 h, basal, primary screen (AID 1089); conditions: higher = more signal, called active from +8 up or from −8 down;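 note: growth of clinical yeast isolate S. cerevisiae YJM 789 seeded 1000 cells per well; test concentration not given here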
[3] = S. pombe growth modifiers, basal conditions – strain 972, OD600, 24 h, no modulator, primary screen (AID 1090);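 note: basal condition with compound alone and no growth modifier present; test concentration not given here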; conditions: S. pombe 972 growth, higher = more signal, called active from +8 up or from −8 down
[4] = budding yeast growth modifiers under rapamycin – strain BY4716, OD600, 96 h, primary screen (AID 1091); note: test concentration not given here; conditions: S. cerevisiae BY4716 + rapamycin, higher = more signal, called active from +8 up or from −8 down
[5] = target: Torsin-1A-interacting protein 2 (Homo sapiens) (UniProt Q8NFQ8); test: small molecules binding lysate-expressed LULL1 – cell lysate, human LULL1 lysate, 635/667 nm fluorescence, primary screen (AID 1092); conditions: small-molecule microarray, hLULL1 lysate binding, 635 nm fluorescence; higher = more signal;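 note: probe is lysate of COS7 cells overexpressing human LULL1; score merges per-feature 667 nm fluorescence with signal-to-noise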
Sequence of Torsin-1A-interacting protein 2 (Homo sapiens) (Q8NFQ8 whole entry, looked up): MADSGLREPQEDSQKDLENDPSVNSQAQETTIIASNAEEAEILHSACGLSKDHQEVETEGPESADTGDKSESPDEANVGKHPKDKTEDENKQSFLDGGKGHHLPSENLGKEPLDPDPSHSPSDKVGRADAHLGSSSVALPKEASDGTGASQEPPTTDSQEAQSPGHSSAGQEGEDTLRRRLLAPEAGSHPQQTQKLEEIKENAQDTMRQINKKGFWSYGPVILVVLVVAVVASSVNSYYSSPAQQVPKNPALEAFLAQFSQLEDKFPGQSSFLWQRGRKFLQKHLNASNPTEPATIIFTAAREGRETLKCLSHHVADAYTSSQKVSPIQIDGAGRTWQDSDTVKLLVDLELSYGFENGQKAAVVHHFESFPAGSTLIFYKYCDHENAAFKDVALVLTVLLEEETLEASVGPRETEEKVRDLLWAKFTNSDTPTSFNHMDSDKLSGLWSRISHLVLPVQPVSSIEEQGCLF

[6] = optical density change of DRC41 E. coli – strain DRC41, OD650, 24 h, E. coli filamentation project, primary screen (AID 1093);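 note: MC1000 strain lacking acrAB efflux and sulA so SOS filamentation is blocked; test concentration not given here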; conditions: E. coli DRC41 growth, higher = more signal, called active from +8 up or from −8 down
[7] = probe aLefty2 binding to arrayed compounds – biochemical, biotinylated probe, 635/667 nm fluorescence, primary screen (AID 1094); conditions: small-molecule microarray, higher = more signal;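 note: score merges spot fluorescence near 667 nm with spot signal-to-noise ratio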
[8] = system: Noggin (protein binding on small-molecule microarray); test: small molecules binding Noggin protein – biochemical, 635/667 nm fluorescence, primary screen (AID 1095); conditions: 635 nm fluorescence, higher = more signal;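 note: score merges 667 nm feature fluorescence with signal to noise over triplicate slides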
[9] = target: Neurogenic locus notch homolog protein 3 (Homo sapiens) (UniProt Q9UM47); test: small molecules binding NOTCH3 protein – biochemical, 635/667 nm fluorescence, primary screen (AID 1096); conditions: small-molecule microarray, 635 nm fluorescence, higher = more signal
Sequence of Neurogenic locus notch homolog protein 3 (Homo sapiens) (Q9UM47 whole entry, looked up): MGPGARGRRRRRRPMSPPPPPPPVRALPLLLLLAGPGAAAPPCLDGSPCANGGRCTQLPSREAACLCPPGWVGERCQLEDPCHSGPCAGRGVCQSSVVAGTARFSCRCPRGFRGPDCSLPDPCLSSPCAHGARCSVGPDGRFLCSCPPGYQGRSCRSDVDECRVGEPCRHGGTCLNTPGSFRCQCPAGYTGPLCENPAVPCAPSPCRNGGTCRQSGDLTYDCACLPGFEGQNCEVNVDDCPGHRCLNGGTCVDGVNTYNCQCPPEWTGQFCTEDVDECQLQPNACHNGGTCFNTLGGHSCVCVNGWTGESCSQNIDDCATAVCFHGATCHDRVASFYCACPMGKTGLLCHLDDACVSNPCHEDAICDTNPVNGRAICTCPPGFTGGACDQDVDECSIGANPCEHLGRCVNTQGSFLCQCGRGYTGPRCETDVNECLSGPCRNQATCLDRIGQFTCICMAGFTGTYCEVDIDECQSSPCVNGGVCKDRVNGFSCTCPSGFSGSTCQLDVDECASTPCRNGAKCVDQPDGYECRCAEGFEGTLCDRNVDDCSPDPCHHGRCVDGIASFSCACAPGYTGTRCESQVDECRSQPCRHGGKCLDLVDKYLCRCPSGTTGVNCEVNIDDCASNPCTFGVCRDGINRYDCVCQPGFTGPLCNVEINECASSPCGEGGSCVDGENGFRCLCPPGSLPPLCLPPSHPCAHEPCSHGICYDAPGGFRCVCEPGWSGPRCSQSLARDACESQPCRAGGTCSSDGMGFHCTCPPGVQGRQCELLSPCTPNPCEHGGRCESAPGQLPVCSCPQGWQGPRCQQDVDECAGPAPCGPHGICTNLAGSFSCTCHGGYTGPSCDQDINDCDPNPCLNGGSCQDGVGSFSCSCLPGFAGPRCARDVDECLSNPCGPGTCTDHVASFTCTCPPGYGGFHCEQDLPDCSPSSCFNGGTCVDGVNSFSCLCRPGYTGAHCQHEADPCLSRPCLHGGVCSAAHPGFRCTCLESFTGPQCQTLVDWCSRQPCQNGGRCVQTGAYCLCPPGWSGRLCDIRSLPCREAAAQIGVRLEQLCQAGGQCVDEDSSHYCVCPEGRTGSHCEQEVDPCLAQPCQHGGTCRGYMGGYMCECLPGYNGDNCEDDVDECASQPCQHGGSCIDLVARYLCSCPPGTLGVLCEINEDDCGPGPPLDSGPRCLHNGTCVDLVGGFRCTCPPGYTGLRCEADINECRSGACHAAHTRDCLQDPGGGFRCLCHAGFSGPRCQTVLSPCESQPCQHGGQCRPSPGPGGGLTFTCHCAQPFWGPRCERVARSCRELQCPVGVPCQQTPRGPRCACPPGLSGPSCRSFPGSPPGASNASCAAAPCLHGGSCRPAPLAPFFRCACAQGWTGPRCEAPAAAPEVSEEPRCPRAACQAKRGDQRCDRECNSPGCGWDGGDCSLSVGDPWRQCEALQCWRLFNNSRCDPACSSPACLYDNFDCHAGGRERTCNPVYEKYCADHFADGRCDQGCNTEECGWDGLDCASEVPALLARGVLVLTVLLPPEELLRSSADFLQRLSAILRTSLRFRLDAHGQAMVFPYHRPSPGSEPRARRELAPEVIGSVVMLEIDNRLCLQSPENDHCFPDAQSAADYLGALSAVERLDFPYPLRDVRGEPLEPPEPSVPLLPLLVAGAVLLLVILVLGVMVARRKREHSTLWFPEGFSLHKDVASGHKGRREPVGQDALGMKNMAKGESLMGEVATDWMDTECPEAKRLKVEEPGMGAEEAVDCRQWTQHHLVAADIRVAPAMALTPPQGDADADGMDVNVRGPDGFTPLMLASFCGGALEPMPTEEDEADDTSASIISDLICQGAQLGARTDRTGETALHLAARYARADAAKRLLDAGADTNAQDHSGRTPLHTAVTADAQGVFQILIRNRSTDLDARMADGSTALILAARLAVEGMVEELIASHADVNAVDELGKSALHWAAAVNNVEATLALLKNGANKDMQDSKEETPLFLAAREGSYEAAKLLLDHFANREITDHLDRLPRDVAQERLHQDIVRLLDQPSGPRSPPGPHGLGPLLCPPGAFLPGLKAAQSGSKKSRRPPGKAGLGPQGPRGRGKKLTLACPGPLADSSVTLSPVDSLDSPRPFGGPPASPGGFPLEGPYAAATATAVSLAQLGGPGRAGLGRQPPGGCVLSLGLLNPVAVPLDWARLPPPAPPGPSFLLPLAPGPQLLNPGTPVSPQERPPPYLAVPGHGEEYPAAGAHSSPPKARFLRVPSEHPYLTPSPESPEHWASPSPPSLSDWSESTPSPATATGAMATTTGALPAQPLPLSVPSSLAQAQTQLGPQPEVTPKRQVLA

[10] = probe aEGFR binding to arrayed compounds – biochemical, biotinylated probe, 635/667 nm fluorescence, primary screen (AID 1097); conditions: small-molecule microarray, higher = more signal;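 note: probe is a biotinylated anti-EGFR antibody binding compounds printed on slides; score combines fluorescence near 667 nm and signal to noise of each spot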
[11] = system: Plasmodium falciparum Sir2 (PF13_0152, Sir2A); test: Plasmodium falciparum Sir2A binding compounds – biochemical, small-molecule microarray, 635 nm fluorescence, primary screen (AID 1098); conditions: fluorescence 635 nm, higher = more signal;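 note: score merges spot fluorescence intensity with its signal-to-noise ratio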
[12] = probe aDKK1 binding to arrayed compounds – biochemical, biotinylated probe, 635/667 nm fluorescence, primary screen (AID 1099); conditions: small-molecule microarray, higher = more signal;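 note: score merges 667nm spot fluorescence with signal to noise across triplicate slides; reference of the scale not given here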
[13] = probe aCHRDL2 binding to arrayed compounds – biochemical, biotinylated probe, 635/667 nm fluorescence, primary screen (AID 1100); conditions: small-molecule microarray, higher = more signal
[14] = change in splice reporter luminescence, either direction, cell-based, HEK293, spliceosome inhibition project, primary screen (AID 1101); conditions: HEK293 splicing luciferase reporter, 24 h, higher = more signal, called active from +8 up or from −8 down;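 note: HEK293 cells carrying a splicing-competent luciferase reporter gene; test concentration not given here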
[15] = target: Fibroblast growth factor 10 (Homo sapiens) (UniProt O15520); test: compounds binding fibroblast growth factor 10 – biochemical, small-molecule microarray, 635 nm fluorescence, primary screen (AID 1102); conditions: FGF10 binding, fluorescence 635 nm, higher = more signal
Sequence of Fibroblast growth factor 10 (Homo sapiens) (O15520 whole entry, looked up): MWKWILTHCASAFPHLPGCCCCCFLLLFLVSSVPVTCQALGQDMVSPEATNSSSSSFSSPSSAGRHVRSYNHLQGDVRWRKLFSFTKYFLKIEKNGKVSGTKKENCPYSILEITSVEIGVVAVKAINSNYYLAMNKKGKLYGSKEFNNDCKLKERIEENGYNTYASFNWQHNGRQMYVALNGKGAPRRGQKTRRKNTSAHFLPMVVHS

[16] = system: glycogen synthase kinase-3 (GSK3A per assay name; protocol says GSK3B); test: compounds binding glycogen synthase kinase-3 – biochemical, small-molecule microarray, 635 nm fluorescence, GSK3A, primary screen (AID 1103); conditions: fluorescence 635 nm, higher = more signal; note: the record names both GSK3A and GSK3B
[17] = target: Epidermal growth factor receptor (Homo sapiens) (UniProt P00533); test: compounds binding epidermal growth factor receptor – biochemical, small-molecule microarray, 635 nm fluorescence, primary screen (AID 1104); conditions: EGFR binding, higher = more signal;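 note: score merges 667 nm emission intensity with spot signal to noise over triplicate slides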
Sequence of Epidermal growth factor receptor (Homo sapiens) (P00533 whole entry, looked up): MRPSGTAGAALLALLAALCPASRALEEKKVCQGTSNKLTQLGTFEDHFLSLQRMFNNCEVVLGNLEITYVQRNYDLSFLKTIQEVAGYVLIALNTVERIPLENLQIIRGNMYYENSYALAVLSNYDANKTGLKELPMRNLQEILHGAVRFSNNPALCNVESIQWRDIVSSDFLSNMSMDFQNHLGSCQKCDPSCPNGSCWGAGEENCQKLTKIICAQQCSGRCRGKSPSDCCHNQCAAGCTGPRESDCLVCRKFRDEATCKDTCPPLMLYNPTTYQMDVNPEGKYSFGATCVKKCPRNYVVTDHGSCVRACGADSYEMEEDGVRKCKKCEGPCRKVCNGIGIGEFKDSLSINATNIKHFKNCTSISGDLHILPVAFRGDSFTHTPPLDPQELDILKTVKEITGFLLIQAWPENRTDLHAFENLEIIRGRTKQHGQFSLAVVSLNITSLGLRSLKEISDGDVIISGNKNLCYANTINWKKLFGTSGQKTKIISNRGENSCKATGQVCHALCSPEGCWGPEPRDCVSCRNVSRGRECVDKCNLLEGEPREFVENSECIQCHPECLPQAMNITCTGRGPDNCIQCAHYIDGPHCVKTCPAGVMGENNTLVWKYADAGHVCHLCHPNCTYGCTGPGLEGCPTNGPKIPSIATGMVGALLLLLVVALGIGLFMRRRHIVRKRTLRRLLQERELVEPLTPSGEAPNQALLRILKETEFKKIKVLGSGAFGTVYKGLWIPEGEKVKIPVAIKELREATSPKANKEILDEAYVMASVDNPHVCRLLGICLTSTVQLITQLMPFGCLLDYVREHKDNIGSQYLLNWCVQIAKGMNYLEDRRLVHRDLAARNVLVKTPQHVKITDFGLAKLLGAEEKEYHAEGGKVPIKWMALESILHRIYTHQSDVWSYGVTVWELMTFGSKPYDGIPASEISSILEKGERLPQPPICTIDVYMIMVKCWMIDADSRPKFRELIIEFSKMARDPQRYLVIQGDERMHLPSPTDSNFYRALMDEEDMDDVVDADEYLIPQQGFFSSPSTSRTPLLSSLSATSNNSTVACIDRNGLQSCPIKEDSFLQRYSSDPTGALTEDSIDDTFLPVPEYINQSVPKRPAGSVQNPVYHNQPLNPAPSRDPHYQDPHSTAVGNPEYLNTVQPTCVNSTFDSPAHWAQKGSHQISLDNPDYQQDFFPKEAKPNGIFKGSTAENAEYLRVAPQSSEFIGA

[18] = target: Follistatin-related protein 3 (Homo sapiens) (UniProt O95633); test: compounds binding follistatin-related protein 3 – biochemical, small-molecule microarray, 635 nm fluorescence, primary screen (AID 1105); conditions: FSTL3 binding, higher = more signal;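 note: score merges emission near 667 nm and signal to noise per printed spot across three slides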
Sequence of Follistatin-related protein 3 (Homo sapiens) (O95633 whole entry, looked up): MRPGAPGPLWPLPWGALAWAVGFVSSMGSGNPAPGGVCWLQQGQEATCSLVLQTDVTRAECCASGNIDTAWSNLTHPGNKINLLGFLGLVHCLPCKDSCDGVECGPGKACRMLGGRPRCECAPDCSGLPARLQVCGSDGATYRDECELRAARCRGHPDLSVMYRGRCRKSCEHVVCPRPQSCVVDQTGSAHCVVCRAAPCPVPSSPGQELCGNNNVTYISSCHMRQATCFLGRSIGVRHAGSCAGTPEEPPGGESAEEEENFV

[19] = target: Dickkopf-related protein 1 (Homo sapiens) (UniProt O94907); test: small molecules binding DKK1 protein – biochemical, small-molecule microarray, 635 nm fluorescence scan, primary screen (AID 1106); conditions: higher = more signal;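 note: score merges emission near 667 nm with signal to noise over three replicate slides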
Sequence of Dickkopf-related protein 1 (Homo sapiens) (O94907 whole entry, looked up): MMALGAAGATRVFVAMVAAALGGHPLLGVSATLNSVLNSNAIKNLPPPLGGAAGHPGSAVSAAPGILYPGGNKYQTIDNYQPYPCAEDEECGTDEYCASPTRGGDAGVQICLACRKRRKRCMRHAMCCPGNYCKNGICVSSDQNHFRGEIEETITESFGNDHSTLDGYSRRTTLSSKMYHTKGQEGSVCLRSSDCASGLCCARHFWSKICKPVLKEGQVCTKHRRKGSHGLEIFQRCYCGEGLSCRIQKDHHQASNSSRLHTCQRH

[20] = system: Inhibin beta A chain (activin A); test: small molecules binding activin A – biochemical, small-molecule microarray, 635 nm fluorescence scan, primary screen (AID 1107); conditions: INHBA, higher = more signal;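 note: mouse activin A protein probed at 4.33 µg/mL on printed slides; score merges bound-protein fluorescence near 667 nm with spot signal-to-noise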

| SMILES | composite z-score [1] | z-score [2] | z-score [3] | z-score [4] | composite z-score [5] | z-score [6] | composite z-score [7] | composite z-score [8] | composite z-score [9] | composite z-score [10] | composite z-score [11] | composite z-score [12] | composite z-score [13] | z-score [14] | composite z-score [15] | composite z-score [16] | composite z-score [17] | composite z-score [18] | composite z-score [19] | composite z-score [20] |
| --- | --- | --- | --- | --- | --- | --- | --- | --- | --- | --- | --- | --- | --- | --- | --- | --- | --- | --- | --- | --- |
| CO[C@H]1O[C@H](CO)[C@@H](OC(=O)c2ccc(Br)cc2)[C@@H]2OC(=O)[C@H](Cc3ccccc3)C/C=C/C[C@@H](Cc3ccccc3)C(=O)O[C@@H]12 | 0.965 | -1.92 (inactive) | -1.19 (inactive) | 0.161 (inactive) | 1.63 | 2.14 (inactive) | 0.13 | 0.413 | 0.181 | -0.176 | 1.14 | -0.407 | 0.0962 | -0.511 (inactive) | 0.583 | 0.186 | 0.287 | 0.435 | 0.214 | 1.24 |
| C=CCC(OC(C)=O)[C@@H]1[C@@H](N(Cc2ccc(-c3cccc(C(F)(F)F)c3)o2)C(=O)c2ccc(C)cc2)c2cc(OCCCO)ccc2N1C(=O)Cc1ccc(OC)cc1 (stereo not given in full) | -0.118 | 0.9 (inactive) | 0.145 (inactive) | 0.0453 (inactive) | -0.639 | 1.34 (inactive) | -0.131 | -0.0236 | -0.0141 | -0.0828 | 1.1 | -0.145 | -0.0583 | -0.0858 (inactive) | -0.0938 | -0.808 | -0.0424 | 0.345 | 0.0682 | 0.975 |
| CCOC(=O)C1=C[C@@H](C(C)(C)C)N(S(=O)(=O)c2ccc(C)cc2)[C@H]1c1ccc(C)cc1 | 1.54 | -0.582 (inactive) | 0.0598 (inactive) | 0.632 (inactive) | 3.25 | -1.38 (inactive) | 0.273 | 0.552 | 1.02 | 0.157 | 0.772 | 0.46 | 0.517 | -0.598 (inactive) | 1.3 | 0.995 | 0.78 | 1.26 | 0.541 | 0.516 |
| COCCOC(=O)N1C(=O)[C@@]2(c3cc(C#CCCO)ccc31)[C@H](C(=O)N1CCCCCCC1)[C@H]1C(=O)O[C@H](c3ccccc3)[C@H](c3ccccc3)N1[C@@H]2c1ccccc1OCCO | 1.54 | 0.658 (inactive) | -2.09 (inactive) | 1.93 (inactive) | 4 | -0.452 (inactive) | 1.47 | 1.76 | 1.07 | 0.89 | 1.24 | 2.67 | 1.6 | -0.0434 (inactive) | 0.663 | 1.35 | 1.31 | 1.58 | 1.43 | 1.86 |
| COCCOC(=O)N1C(=O)[C@@]2(c3cc(C#CC4(O)CCCCCC4)ccc31)[C@H](C(=O)N1CCN(c3ncccn3)CC1)[C@H]1C(=O)O[C@H](c3ccccc3)[C@H](c3ccccc3)N1[C@@H]2c1ccccc1OCCO | 1.2 | 2.56 (inactive) | 2.26 (inactive) | 7.55 (inactive) | 1.79 | -0.267 (inactive) | -0.0795 | 1.04 | 1.08 | 0.0436 | 1.27 | -0.0139 | -0.113 | -0.278 (inactive) | 0.864 | 1.29 | 0.906 | 1.29 | 1.32 | 0.521 |
| [N-]=[N+]=NC[C@H](Cc1ccccc1)NC(=O)c1ccccc1 | 0.376 | -1.02 (inactive) | -2.38 (inactive) | -1.27 (inactive) | 0.214 | 1.56 (inactive) | -0.0666 | 0.014 | -0.371 | -0.14 | -0.554 | -0.124 | -0.414 | -0.0894 (inactive) | -0.0183 | -0.089 | 0.0214 | -0.394 | 0.0359 | 0.382 |
| Cc1ccc(S[C@]2(C(=O)NCc3ccccc3)CC(=O)N(Cc3cc(C(F)(F)F)cc(C(F)(F)F)c3)[C@@H]2c2ccc(CO)cc2I)cc1 | -0.455 | 0.269 (inactive) | -2.56 (inactive) | 0.49 (inactive) | 0.742 | -0.607 (inactive) | 0.01 | -1.71 | -1.93 | -0.3 | -0.466 | 0.664 | 1.22 | -1.21 (inactive) | -1.31 | -0.714 | -1.78 | -0.203 | -1.54 | 1.02 |
| [N-]=[N+]=NCc1ccccc1[C@H]1OC(c2ccc(OCCCO)cc2)=N[C@@]1(CCS(=O)(=O)c1ccccc1)C(=O)NCc1ccccc1 | 1.55 | 1.47 (inactive) | 0.431 (inactive) | 4.54 (inactive) | 3.11 | 1.28 (inactive) | 0.455 | 0.605 | 1.13 | 0.706 | 1.26 | 1.65 | 0.743 | 0.118 (inactive) | 1.06 | 1.29 | 0.333 | 0.819 | -0.0778 | 0.447 |
| COc1cc(NN2C(C(O)c3ccc(I)cc3)C=CC3C(=O)N(c4ccccc4)C(=O)C32)cc(OC)c1OC (stereo not given) | 1.56 | 0.93 (inactive) | -0.229 (inactive) | 0.0332 (inactive) | 3.56 | -0.699 (inactive) | 0.25 | 0.218 | 1.05 | -0.0423 | 0.913 | 0.763 | 1.04 | -0.329 (inactive) | 1.17 | 1.29 | 0.266 | 1.3 | -0.305 | 0.946 |
